Assay results as given in PubChem BioAssay (Tox21).
Records with an inconclusive call do not appear. Active and inactive are the calls of the source. The call rests on the fitted dose curve; in most records, active means well fitted curve in the direction sought with a large enough effect in the repeat runs; inconclusive means weak or mixed curves; inactive means no such curve, though single readings can be large; an effect the other way counts as inactive or inconclusive.

Assays:
[1] = A CellTox Green Cytotoxicity Assay to monitor cytotoxicity in HEK293 cells - 40 hour (AID 1224871); further: nearly all actives have a fitted effect of over 45% in size
How it was run: (§1)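 Fluorescence from a DNA-binding dye excluded by viable cells was measured repeatedly in the same HEK293 wells (600 cells/well) during continuous compound exposure at 37 C. Each assay gives one read point: 0, 8, 16, 24, 32 or 40 h.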

[2] = qHTS RealTime-Glo MT Cell Viability Assay in HEK293 cells - 16 hour (AID 1224872); further: top concentration of the series differs between compounds; nearly all actives have a fitted effect of over 50% in size
How it was run: (§2)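 Homogeneous bioluminescent viability format in HEK293 cells (600 cells/well). Following 5 h at 37 C/5% CO2, 23 nL compound was pintooled; the signal was measured repeatedly during 40 h incubation.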

[3] = qHTS RealTime-Glo MT Cell Viability Assay in HepG2 cells - 8 hour (AID 1224873); further: nearly all actives have a fitted effect of over 55% in size
How it was run: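 HepG2 cells mixed with RealTime-Glo MT reagents (NanoLuc plus cell-permeant prosubstrate) were seeded at 600 cells/well, incubated 5 h at 37 C/5% CO2, then pinned with compounds in DMSO; nonlytic luminescence tracked viability during 40 h treatment.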

[4] = qHTS RealTime-Glo MT Cell Viability Assay in HEK293 cells - 40 hour (AID 1224874); details: RealTime-Glo luminescence; max response: stronger effect = lower value; further: nearly all actives have a fitted effect of over 50% in size
How it was run: (§3)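 Luminescence, which tracks viable cell number through reduction of the prosubstrate to a NanoLuc substrate, was read over continuous 37 C culture. Cells (600/well) were premixed with reagent and rested 5 h before 23 nL of compound in DMSO was pinned.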

[5] = A CellTox Green Cytotoxicity Assay to monitor cytotoxicity in HEK293 cells - 24 hour (AID 1224875); further: series mostly up to about 77 µM; nearly all actives have a fitted effect of over 45% in size
How it was run: as §1

[6] = A CellTox Green Cytotoxicity Assay to monitor cytotoxicity in HepG2 cells - 16 hour (AID 1224876); further: nearly all actives have a fitted effect of over 45% in size
How it was run: (§4)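 Real-time cytotoxicity: fluorescence of a cell-impermeant cyanine dye binding DNA of dead HepG2 cells, measured repeatedly (0–40 h) during compound exposure at 37 C. Cells seeded 600/well with reagent, dosed after 5 h.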

[7] = qHTS RealTime-Glo MT Cell Viability Assay in HepG2 cells - 32 hour (AID 1224877); further: nearly all actives have a fitted effect of over 55% in size
How it was run: (§5)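 Cell number in HepG2 cultures estimated from NanoLuc luminescence generated by metabolic reduction of a prosubstrate by living cells. The homogeneous, nonlytic format allowed repeated reads at 0, 8, 16, 24, 32 and 40 h of compound exposure.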

[8] = A CellTox Green Cytotoxicity Assay to monitor cytotoxicity in HepG2 cells - 24 hour (AID 1224878); further: nearly all actives have a fitted effect of over 45% in size
How it was run: as §4

[9] = A CellTox Green Cytotoxicity Assay to monitor cytotoxicity in HepG2 cells - 40 hour (AID 1224879); further: nearly all actives have a fitted effect of over 40% in size
How it was run: as §4

[10] = qHTS RealTime-Glo MT Cell Viability Assay in HEK293 cells - 0 hour (AID 1224880)
How it was run: as §3

[11] = A CellTox Green Cytotoxicity Assay to monitor cytotoxicity in HEK293 cells - 32 hour (AID 1224881); further: nearly all actives have a fitted effect of over 40% in size
How it was run: as §1

[12] = A CellTox Green Cytotoxicity Assay to monitor cytotoxicity in HepG2 cells - 0 hour (AID 1224882); further: nearly all actives have a fitted effect of over 35% in size
How it was run: as §4

[13] = A CellTox Green Cytotoxicity Assay to monitor cytotoxicity in HepG2 cells - 32 hour (AID 1224883); further: nearly all actives have a fitted effect of over 50% in size
How it was run: as §4

[14] = qHTS RealTime-Glo MT Cell Viability Assay in HepG2 cells - 16 hour (AID 1224885); further: nearly all actives have a fitted effect of over 50% in size
How it was run: as §5

[15] = qHTS RealTime-Glo MT Cell Viability Assay in HEK293 cells - 24 hour (AID 1224886)
How it was run: as §2

[16] = qHTS RealTime-Glo MT Cell Viability Assay in HEK293 cells - 8 hour (AID 1224887)
How it was run: as §3

[17] = A CellTox Green Cytotoxicity Assay to monitor cytotoxicity in HEK293 cells - 16 hour (AID 1224888); further: nearly all actives have a fitted effect of over 35% in size
How it was run: as §1

[18] = qHTS RealTime-Glo MT Cell Viability Assay in HepG2 cells - 0 hour (AID 1224889); further: nearly all actives have a fitted effect of over 50% in size
How it was run: as §5

[19] = A CellTox Green Cytotoxicity Assay to monitor cytotoxicity in HEK293 cells - 8 hour (AID 1224884); further: nearly all actives have a fitted effect of over 35% in size
How it was run: as §1

[20] = A CellTox Green Cytotoxicity Assay to monitor cytotoxicity in HepG2 cells - 8 hour (AID 1224890); further: nearly all actives have a fitted effect of over 45% in size
How it was run: as §4
On the % scale 0 is the no-effect control and ±100 the full control effect.

CCCCCCCOC(=O)CCC
inactive: Potency [1] | Potency [2] | outcome [3] | max response [4] 4.56% | Potency [5] | Potency [6] | Potency [7] | Potency [8] | Potency [9] | outcome [10] | Potency [11] | Potency [12] | Potency [13] | outcome [14] | Potency [15] | Potency [16] | Potency [17] | Potency [18]

O=c1oc2c(O)c(O)cc3c(=O)oc4c(O)c(O)cc1c4c23
inactive: cytotoxicity increase [1] 16.8% [at 15.8 µM] | activity change, negative = cytotoxicity [2] -3.75% [at 15.8 µM] | viability change, negative = cytotoxic [3] 0.835% [at 15.8 µM] | max response [4] -22.4% | activity change [5] 21.9% [at 15.8 µM, stronger effect = higher value] | cytotoxicity increase [6] 1.02% [at 15.8 µM] | activity change, negative = cytotoxic [7] -12.3% [at 15.8 µM] | cytotoxicity [8] 4.4% [at 15.8 µM] | activity change, negative = cytotoxicity [10] -5.71% [at 15.8 µM] | cytotoxicity increase [11] 18.3% [at 15.8 µM] | cytotoxicity [12] -11.8% [at 15.8 µM] | cytotoxicity increase [13] 19.5% [at 15.8 µM] | cytotoxicity increase [19] 7.37% [at 15.8 µM] | activity change, negative = cytotoxic [14] -6.97% [at 15.8 µM] | activity change, negative = cytotoxicity [15] -7.55% [at 15.8 µM] | activity change, negative = cytotoxicity [16] -0.845% [at 15.8 µM] | activity change [17] 13% [at 15.8 µM, stronger effect = higher value] | activity change, negative = cytotoxicity [18] 0.919% [at 15.8 µM] | cytotoxicity increase [20] -1.27% [at 15.8 µM]

Cc1cc(S(=O)(=O)O)c(N)cc1Cl
inactive: Potency [1] | Potency [2] | outcome [3] | max response [4] -1.1% | Potency [5] | Potency [6] | Potency [7] | Potency [8] | Potency [9] | outcome [10] | Potency [11] | Potency [12] | Potency [13] | Potency [19] | Potency [15] | Potency [16] | Potency [17] | Potency [18] | Potency [20]

CC(C)O
inactive: Potency [1] | Potency [2] | outcome [3] | max response [4] -1.12% | Potency [5] | Potency [6] | Potency [7] | Potency [8] | Potency [9] | outcome [10] | Potency [11] | Potency [12] | Potency [13] | Potency [19] | Potency [15] | Potency [16] | Potency [17] | Potency [18] | Potency [20]

CCCCCCCCOC(=O)CCCCCCCCC(=O)OCCCCCCCC
inactive: Potency [1] | Potency [2] | outcome [3] | max response [4] 6.02% | Potency [5] | Potency [6] | Potency [7] | Potency [8] | Potency [9] | outcome [10] | Potency [11] | Potency [12] | Potency [13] | outcome [14] | Potency [15] | Potency [16] | Potency [17] | Potency [18]
